CYP2C19 inh: blockers of cytochrome P450 2C19 activity – biochemical, luminescence, ADME assay, primary screen; P33261; CYP2C19 Supersomes, luciferin-H EGE luminescence, 30 min; inhibition, % at 5 µM; hit rate 21% among 96,000; AID 778, 2007;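 active means CYP2C19 inhibition above a set limit at 5 µM in the primary screen, cut at about 50% in these data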;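 further: plate controls were negative control wells for no effect and 2.5 mM tranylcypromine positive control for full effect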
Target sequence (P33261 whole entry, looked up): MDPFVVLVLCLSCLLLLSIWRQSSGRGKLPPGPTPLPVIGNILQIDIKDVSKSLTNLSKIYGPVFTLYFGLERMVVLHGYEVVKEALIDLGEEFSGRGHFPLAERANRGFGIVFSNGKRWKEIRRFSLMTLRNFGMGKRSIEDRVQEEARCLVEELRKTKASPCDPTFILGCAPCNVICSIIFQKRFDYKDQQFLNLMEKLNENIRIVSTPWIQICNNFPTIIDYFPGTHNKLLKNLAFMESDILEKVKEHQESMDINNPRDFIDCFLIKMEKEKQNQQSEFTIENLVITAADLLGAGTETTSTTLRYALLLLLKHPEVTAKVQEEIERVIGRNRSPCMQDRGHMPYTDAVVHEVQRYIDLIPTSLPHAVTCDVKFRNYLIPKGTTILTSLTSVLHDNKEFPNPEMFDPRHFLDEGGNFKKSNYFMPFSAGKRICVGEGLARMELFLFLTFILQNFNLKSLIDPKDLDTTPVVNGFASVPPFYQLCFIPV
PostGolgi ctrl: growth inhibition of yeast control strain, primary screen, counter-screen for post-Golgi transport modulator project. efflux-deficient yeast background strain, growth absorbance A615, 16 h. inhibition, % at 10 µM. hit rate 5% among 98,000
CYP2C9 act: human CYP2C9 activators, primary screen, biochemical, luminescence | activation factor at 5 µM | recombinant CYP2C9, luciferin-H conversion; stronger effect = higher value; factor 1 = untreated enzyme, 0 = blocked | hit rate 1.4% among 96,000 | Cytochrome P450 2C9 (Homo sapiens), P11712;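 active means activation factor of 2 or more for CYP2C9 at a 5 µM dose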;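 further: 0 = sulfaphenazole-blocked wells and 1 = vehicle-only wells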
CYP2C9 inhib: blockers of cytochrome P450 2C9 activity – biochemical, luminescence, ADME assay, primary screen; P11712; CYP2C9 Supersomes, luciferin-H conversion; inhibition, % at 5 µM; hit rate 20% among 96,000; AID 777, 2007;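 active means blocking of liver enzyme CYP2C9 beyond about 50% at 5 µM, limit read from the data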
CYP2C19 activ: human CYP2C19 activators, primary screen, biochemical, luminescence. recombinant CYP2C19, luciferin-H EGE luminescence; stronger effect = higher value; 0 = fully inhibited enzyme, 1 = untreated enzyme. activation factor at 5 µM. 96,000 tested, under 10 active;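 active means activation factor of at least 2 at 5 µM in the primary screen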;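 further: 0 = wells with 2.5 mM tranylcypromine and 1 = vehicle-only wells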
PostGolgi yeast: phenotypic screen on post-Golgi transport, primary screen. post-Golgi transport phenotypic cell assay. inhibition, % at 10 µM. hit rate 0.9% among 98,000;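 further: yeast cells grown in 1536-well plates; yeast grown about 18 h at 30C before absorbance read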
The depositor's hits bear a star; nt = no result shown. Rows were chosen to be rich in hits. Some 32% of all compounds tested hit in one or more screens of this group. Unless noted, no stated cut-off is given here; in the data, active means inhibition above about 30%; inactive means the rest.

SMILES	CYP2C19 inh	PostGolgi ctrl	CYP2C9 act	CYP2C9 inhib	CYP2C19 activ	PostGolgi yeast
CCOC(=O)c1cc2sccc2n1CCCN1C(=O)c2ccccc2C1=O	32	32*	0.3	69*	0.7	-4
Cc1ccc(C)c(-c2nn(-c3cc(N4CCN(CCO)CC4)ccc3[N+](=O)[O-])c(=O)c3ccccc23)c1	17	48*	0.5	45	0.8	-2
O=C1CCCC2=C1C(c1cccs1)Nc1ccc3ncccc3c12 (configuration not stated)	95*	6	0.1	94*	0.1	0
CCN1CCN(C(=O)c2cc3c(-c4ccc(Cl)cc4)nn(C)c3s2)CC1	20	4	1	1	0.8	-6
O=C(Cc1coc(-c2ccc(F)cc2)n1)NC1CCCCC1	51*	8	0.4	60*	0.5	-8
O=C(CSc1ccc(F)cc1)N1CCC(c2nc3ccccc3s2)CC1	24	20	0.7	33	0.8	5
CCCn1c(CNC(=O)c2cccs2)nc2ccccc21	44	3	0.7	28	0.6	11
Cc1ccc(C(C(=O)NC2CCCCC2)N2CCOCC2)cc1 (configuration not stated)	0	23	1.3	-28	1	17
CCOC(=O)C1CCCN(c2c(NCCN3CCCCC3CC)c(=O)c2=O)C1 (configuration not stated)	0	0	0.8	15	1	4
COc1cc(CNCC(O)c2ccccc2)ccc1OCc1ccc(Cl)nc1 (configuration not stated)	42	4	0.6	39	0.6	0
CCOC(=O)c1[nH]c(COC(=O)CCCOc2ccccc2)c(C(=O)OCC)c1C	45	nt	0.2	80*	0.6	nt
COc1ccc(-c2nnc(SCC(=O)N3CCc4ccccc4C3)o2)cc1	78*	-2	0.9	13	0.2	-7
CC(Sc1nncn1C)C(=O)Nc1nnc(-c2ccccc2)s1 (configuration not stated)	12	16	0.5	51*	0.9	2
Cc1ccc2cc3c(NC(=O)c4ccco4)nn(CC(C)C)c3nc2c1	4	7	1	2	1	4
COc1ccc(-c2cc(C(F)(F)F)n3nc(C)cc3n2)cc1	6	4	1	-3	0.9	-3
CCOC(=O)C1CCN(Cc2ccc(C(=O)OC)cc2)CC1	7	8	0.9	7	0.9	3
COc1cccc(C(=O)O/N=C(\N)c2ccc([N+](=O)[O-])cc2)c1	12	1	2*	-96	0.9	1
O=S(=O)(NCCc1csc(-c2cccnc2)n1)c1ccc(Cl)s1	80*	14	0.2	83*	0.2	15
CC(C)Cn1c2c(c(O)c(C(=O)Nc3ncccc3O)c1=O)CCCC2	22	17	0.7	31	0.8	-4
CCC1Oc2ccc(C)cc2N(CC(=O)N2CCN(c3ccc(F)cc3)CC2)C1=O (configuration not stated)	45	-2	0.9	14	0.5	3
Cc1ccc(C)c(CN2CCCN(C(=O)Cn3ncc4c3-c3ccccc3OC4)C2)c1	79*	17	0.4	56*	0.2	-11
O=C(CCCN1C(=O)c2ccccc2C1=O)NCCC1=CCCCC1	19	27	0.4	62*	0.8	13
CCCC(=O)Nc1ccc(N2CCN(C(=O)c3cccs3)CC2)cc1	28	-1	0.6	45	0.7	19
CCOC(=O)c1cc2c(N)c(C(=O)c3cc(C#N)c(SC)nc3C)sc2nc1C	-3	11	0.6	36	1	3
CCC(C)NC(=O)CS(=O)Cc1nc(-c2ccccc2C)oc1C (configuration not stated)	8	7	0.9	8	0.9	-1
SMILES	CYP2C19 inh	PostGolgi ctrl	CYP2C9 act	CYP2C9 inhib	CYP2C19 activ	PostGolgi yeast
CCOC(=O)C(C(=O)OCC)N(C#N)c1nc(C)cc(C)n1	-8	0	1.4	-38	1.1	-6
CC(C)NC(=O)Cn1c(SCC(=O)N2CCc3ccccc3C2)nc2ccccc21	30	-4	0.6	40	0.7	-9
COc1ccc(CCNc2oc(-c3ccccc3OC)nc2C#N)cc1	92*	18	0.4	60*	0.1	-5
Cc1csc(N(C(=O)c2cccc(S(=O)(=O)N(C)C)c2)c2ccccc2)n1	11	15	1	0	0.9	2
Cc1ccc(C(=O)CNc2ccc(Br)cc2)cc1	75*	2	0.7	31	0.2	-4
COc1cc(OC)c(C2CC(=O)N3CN(c4ccccc4)CSC3=C2C#N)cc1OC (configuration not stated)	15	0	0.6	38	0.9	2
CCOc1ccc2nc(NC(=O)CSc3nc4cccnc4n3C)sc2c1	-10	2	1.2	-23	1.1	4
O=C(CNc1ccc(Br)cc1)c1ccccc1	77*	18	0.7	30	0.2	13
O=C(O)c1ccccc1NS(=O)(=O)c1cccc(C(F)(F)F)c1	60*	-3	0.5	51*	0.4	-7
COc1ccc(-c2noc(CN3CCOCC3)n2)cc1OC	-1	-2	1	-5	1	-2
CC(C)NC(=O)CCCOc1ccc(Cl)cc1Cl	59*	-3	0.8	25	0.4	-9
COC(=O)c1cc2sccc2n1CC(=O)N1CCCc2ccccc21	83*	14	0.3	69*	0.2	11
CCCCCCn1c(NCC)nc2c1c(=O)[nH]c(=O)n2C	-2	10	1.2	-15	1	13
Cn1c(CCCNC(=O)c2ccccc2)nc2ccccc21	32	25	2.4*	-138	0.7	1
O=C(CCC1CCCC1)c1c(O)c2ccccc2oc1=O	0	0	0.7	26	1	-1
CC1(C)CC(=O)C2=C(C1)N(c1ccc(F)cc1)C(=O)CC2c1ccsc1 (configuration not stated)	63*	3	1	5	0.4	-2
Cc1cc(=O)oc2cc(OC(C)C(=O)N3CCCc4ccccc43)ccc12 (configuration not stated)	38	9	0.2	84*	0.6	-5
O=C1c2ccccc2S(=O)(=O)N1CC(O)Cn1ccc2ccccc21 (configuration not stated)	97*	7	0.3	71*	0	20
